This is a sample that favours compounds with a hit; in the whole collection about 1.5% have one here.
PrPC TRFRET = inhibitors of human cell surface prion protein PrPC, primary screen, cell-based, TR-FRET | Major prion protein (Homo sapiens), P04156 | TR-FRET read-out | inhibition, % at 13.8 µM | 370,000 tested, 0.43% active | AID 720596, 2013; in the data active = inhibition above about 24%
VHR inh abs = VHR1 phosphatase inhibitors, primary screen, biochemical, absorbance, uHTS. recombinant VHR phosphatase, pNPP absorbance. inhibition, % at 13.3 µM. 290,000 tested, 0.52% active. AID 1654, 2009; in the data active = inhibition above about 50%
Target sequence (P51452 whole entry, looked up): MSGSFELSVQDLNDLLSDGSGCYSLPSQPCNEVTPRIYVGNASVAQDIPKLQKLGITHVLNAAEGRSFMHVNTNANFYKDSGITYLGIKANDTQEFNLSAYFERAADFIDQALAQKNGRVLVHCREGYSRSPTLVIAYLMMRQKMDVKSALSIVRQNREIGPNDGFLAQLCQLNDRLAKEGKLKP
PrP 5UTR inh = inhibition of PrP 5' UTR reporter expression; cell-based PrP 5' UTR mRNA reporter, plate reader; inhibition, % (test concentration not listed); 340,000 tested, 0.35% active; AID 488862, 2010; in the data active = inhibition above about 52%
MazF activator = activators of E. coli MazEF toxin-antitoxin RNase, primary screen, biochemical, fluorescence, uHTS; Endoribonuclease toxin MazF (Escherichia coli (strain K12)), P0AE70; FAM/BHQ RNA-DNA oligo cleavage fluorescence, 5 h; activation, % at 20 µM; AID 504720, 2011; 350,000 tested, 0.32% active; in the data active = activation above about 50%
Target sequence (P0AE70 whole entry, looked up): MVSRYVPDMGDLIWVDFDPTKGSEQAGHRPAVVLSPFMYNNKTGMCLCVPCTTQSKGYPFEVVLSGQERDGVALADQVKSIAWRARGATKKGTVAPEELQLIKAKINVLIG
Mtb hypoxia rep = PubChem AID 1159583; 300,000 tested, 0.1% active; fluorescence inhibition, % (no concentration beside the values); M. tuberculosis hypoxia-regulated fluorescent reporter, fluorescence; in the data active = fluorescence inhibition mostly above about 23%, no sharp cut-off; inactive = mostly below about 17%
SARS 3CLpro inh = SARS-CoV 3CLpro protease inhibitors, primary screen, biochemical, quenched FRET. 290,000 tested, 0.14% active. inhibition, % at 6 µM. recombinant SARS-CoV 3CLpro, quenched FRET peptide cleavage; in the data active = inhibition above about 12%
PrP 5UTR single = prion 5' UTR mRNA inhibition, cherry-pick retest. shares compounds with PrP 5UTR inh. cell-based prion protein 5' UTR reporter, plate reader. inhibition, % at 2.5 µM. 1,100 tested, 48% active. AID 504592, 2011; in the data active = inhibition above about 54%
A number is an active result.

For COC(=O)c1cc(NC(=O)c2nccnc2C(=O)O)cc(C(=O)OC)c1 the results were PrPC TRFRET inactive, VHR inh abs inactive, PrP 5UTR inh 60, MazF activator inactive, Mtb hypoxia rep inactive, SARS 3CLpro inh inactive and PrP 5UTR single inactive.
`COc1ccc(C(=O)Nc2nc3ccccc3s2)c(OC)c1` gave PrPC TRFRET inactive, VHR inh abs inactive, PrP 5UTR inh 95, MazF activator inactive, SARS 3CLpro inh inactive and PrP 5UTR single 95.
For Cc1ccccc1N=Nc1c(N)n[nH]c1N the results were PrPC TRFRET inactive, VHR inh abs inactive, PrP 5UTR inh 54.7, MazF activator inactive, Mtb hypoxia rep inactive, SARS 3CLpro inh inactive and PrP 5UTR single inactive.
For COc1ccc(-n2c(C)cc(C=NNc3nnc(C)n3N)c2C)cc1 the results were Mtb hypoxia rep inactive.
For C=CCOc1c(Br)cc(C=Nn2c(CC)n[nH]c2=S)cc1Br the results were Mtb hypoxia rep inactive.
`CCCc1[nH]n(-c2ccc([N+](=O)[O-])cc2)c(=O)c1C=NCCc1c[nH]c2ccccc12` gave PrPC TRFRET inactive, VHR inh abs inactive, PrP 5UTR inh inactive, MazF activator inactive and SARS 3CLpro inh inactive.
Screening CC(=O)Oc1ccc2c(=O)c(C=Nc3cc(=O)[nH]c(=S)[nH]3)coc2c1 returned Mtb hypoxia rep inactive.
Screening COC(=O)C1=C(c2ccccc2OCc2ccccc2)CC2CCC1N2C(=O)NCc1ccc(Br)cc1 (stereo unspecified) returned Mtb hypoxia rep inactive.
`O=c1c2c(-c3ccccc3)csc2ncn1N=Cc1c2ccccc2cc2ccccc12` gave Mtb hypoxia rep inactive.
Screening CC(=O)N/C(=C\c1ccccc1)C(=O)OCc1ccccc1 returned PrPC TRFRET inactive, VHR inh abs inactive, PrP 5UTR inh 72, MazF activator inactive, Mtb hypoxia rep inactive, SARS 3CLpro inh inactive and PrP 5UTR single inactive.
For CSc1sc(C(=O)O)c2c1C(=O)CC(C)(C)C2 the results were PrPC TRFRET inactive, PrP 5UTR inh inactive, MazF activator inactive and Mtb hypoxia rep inactive.
C=C(C1=CCN(S(=O)C(C)(C)C)[C@@H]1CCO)c1ccccc1 (stereo partly specified) was read as PrPC TRFRET inactive, PrP 5UTR inh 58.8, MazF activator inactive, Mtb hypoxia rep inactive and PrP 5UTR single inactive.
`Cc1ccc(C2(SCC(N)C(=O)O)c3ccccc3-c3ccccc32)cc1` (stereo unspecified) gave PrPC TRFRET inactive, PrP 5UTR inh 88.9, MazF activator inactive and PrP 5UTR single inactive.
`CSc1ccccc1NC(=O)c1cc(S(=O)(=O)N(C)C)ccc1N1CCCC1` gave PrPC TRFRET inactive, VHR inh abs inactive, PrP 5UTR inh inactive, MazF activator inactive, Mtb hypoxia rep inactive and SARS 3CLpro inh inactive.
Screening CC1CCCCN1C(=O)Cn1cc(C#N)c2ccccc21 (stereo unspecified) returned PrPC TRFRET inactive, VHR inh abs inactive, PrP 5UTR inh inactive, MazF activator inactive, Mtb hypoxia rep inactive and SARS 3CLpro inh inactive.
COc1ccc(C=Nn2cnc3c([nH]c4ccccc43)c2=O)cc1CO was read as Mtb hypoxia rep inactive.
For O=C(C(=CO)N=Nc1ccccc1)c1ccc(Cl)cc1 the results were Mtb hypoxia rep inactive.
For Cc1ccc(C(=O)/C=C/Nc2ccccn2)cc1 the results were PrPC TRFRET inactive, PrP 5UTR inh 76, MazF activator inactive, Mtb hypoxia rep inactive, SARS 3CLpro inh inactive and PrP 5UTR single 62.
O=C(c1ccco1)N1CCN(C(=O)c2oc(=O)c3ccccc3c2-c2ccccc2)CC1 was read as PrPC TRFRET inactive, VHR inh abs inactive, PrP 5UTR inh inactive, MazF activator inactive and SARS 3CLpro inh inactive.
`N#CC1=C2SCN(Cc3ccccc3)CN2C(=O)CC1c1ccc2c(c1)OCO2` (stereo unspecified) gave PrPC TRFRET inactive, VHR inh abs inactive, PrP 5UTR inh inactive, MazF activator inactive, Mtb hypoxia rep inactive and SARS 3CLpro inh inactive.

High-throughput results deposited in PubChem BioAssay by several laboratories.
